Source: PubChem BioAssay (Tox21)
Where “and” joins values, the source holds several entries; their conditions need not be identical. Equal entries are not always repeated. Inconclusive results are not listed. A call without a number means that no potency is given here. The source holds several records for some structures; these can differ, active in one and inactive in another. Calls of active or inactive are those of the source. Calls follow the shape of the dose curve; as a rule, active = well fitted curve in the direction sought with a large enough effect in the repeat runs; inconclusive = weak or mixed curves; inactive = no such curve, though single readings can be large; an effect the other way counts as inactive or inconclusive.

Experiments:
[1] = qHTS assay to identify small molecule antagonists of the glucocorticoid receptor (GR) signaling pathway - cell viability counter screen (AID 720693); also: nearly all actives have a fitted effect of over 55% in size
[2] = qHTS assay for identifying genotoxic compounds that show differential cytotoxicity against isogenic chicken DT40 cell lines with known DNA damage response pathways - Rev3 mutant cell line (AID 743014); also: nearly all actives have a fitted effect of over 55% in size; also: potency is read from the fitted curve at half-maximal effect
[3] = qHTS assay for identifying genotoxic compounds that show differential cytotoxicity against isogenic chicken DT40 cell lines with known DNA damage response pathways - Rad54/Ku70 mutant cell line (AID 743015); also: nearly all actives have a fitted effect of over 60% in size; also: potency is read from the fitted curve at half-maximal effect
[4] = qHTS assay to identify small molecule antagonists of the androgen receptor (AR) signaling pathway - cell viability counter screen (AID 743033; also: nearly all actives have a fitted effect of over 45% in size)
[5] = qHTS assay to identify small molecule antagonists of the androgen receptor (AR) signaling pathway using the MDA cell line - cell viability counter screen (AID 743041; also: nearly all actives have a fitted effect of over 45% in size)
Summary of the method: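 Viability read by CellTiter-Fluor fluorescence in the same wells as the antagonist screen, added after 15.5 h of a 16 h, 37C exposure. Human breast carcinoma MDA-kb2 AR-luc cells, compounds co-dosed with agonist R1881.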

Row | SMILES | Potency [1] | Potency [2] | Potency [3] | Potency [4] | Potency [5]
1 | OB(O)O | inactive | inactive | inactive | inactive | inactive
2 | CCOC(=O)CC(=O)OCC | inactive | inactive | inactive | inactive | inactive
3 | C[Si](C)(C)N[Si](C)(C)C | inactive | inactive | inactive | inactive | inactive
4 | Cc1ccc([N+](=O)[O-])cc1N | inactive | inactive | inactive | inactive | inactive
5 | COCN(COC)c1nc(N(COC)COC)nc(N(COC)COC)n1 | inactive | inactive | inactive | inactive | inactive
6 | O=Cc1ccc(CO)o1 | inactive | inactive | inactive | inactive | inactive
7 | O=c1c(O)c(-c2ccc(O)c(O)c2)oc2cc(O)cc(O)c12 | inactive | 54.5 µM (active) and 27.5 µM (active) and 61.1 µM (active) | 30.7 µM (active) and 24.5 µM (active) and 61.1 µM (active) | inactive | inactive
8 | O=C1OC(=O)c2c(Cl)c(Cl)c(Cl)c(Cl)c21 | inactive | inactive | inactive | inactive | inactive
9 | O=C1CCCCCCCCCCC1 | inactive | inactive | inactive | inactive | inactive
10 | CC(C)=CCC/C(C)=C/C=O | inactive | inactive | inactive | inactive | inactive
11 | O=c1n(CCCN2CCN(c3cccc(Cl)c3)CC2)nc2ccccn12 | inactive | inactive and 54.5 µM (active) | inactive and 43.3 µM (active) | inactive | inactive
12 | CCOC(=O)c1ccc(O)cc1 | inactive | inactive | inactive | inactive | inactive
13 | CC(=O)OC/C=C(\C)CCC=C(C)C | inactive | inactive | inactive | inactive | inactive
14 | Cc1ccc(C)c(S(=O)(=O)O)c1 | inactive | inactive | inactive | inactive | inactive
15 | CC(COCC(C)OC(=O)c1ccccc1)OC(=O)c1ccccc1 (stereo not given) | inactive | inactive | 61.1 µM (active) | inactive | inactive
16 | CC[N+](CC)(CC(=O)Nc1c(C)cccc1C)Cc1ccccc1 | inactive | inactive and 30.6 µM (active) | inactive | inactive | inactive
17 | Oc1ccc(Cc2ccccc2O)cc1 | inactive | inactive | inactive | inactive | inactive
18 | CCCCCNCCCCC | inactive | inactive | inactive | inactive | inactive

Row | SMILES | Potency [1] | Potency [2] | Potency [3] | Potency [4] | Potency [5]
19 | C=CC(C)(C)C | inactive | inactive | inactive | inactive | inactive
20 | CC1(C)[C@@H](O[C@H]2O[C@H](C(=O)O)[C@@H](O)[C@H](O)[C@H]2O[C@@H]2O[C@H](C(=O)O)[C@@H](O)[C@H](O)[C@H]2O)CC[C@]2(C)[C@H]3C(=O)C=C4[C@@H]5C[C@@](C)(C(=O)O)CC[C@]5(C)CC[C@@]4(C)[C@]3(C)CC[C@@H]12 | inactive | inactive | inactive | inactive | inactive
21 | Clc1cccc(Cl)c1NC1=NCCN1 | inactive | inactive and 61.1 µM (active) | inactive | inactive | inactive
22 | CC1(C)C(=O)N(Cl)C(=O)N1Cl | inactive | inactive | inactive | inactive | inactive
23 | Cc1cc(CC(=O)O)n(C)c1C(=O)c1ccc(Cl)cc1 | inactive | inactive | inactive | inactive | inactive
24 | C=C(C)CC(C)(C)C | inactive | inactive | inactive | inactive | inactive
25 | CCn1cc(C(=O)O)c(=O)c2cc3c(cc21)OCO3 | inactive | inactive | inactive | inactive | inactive
26 | C[n+]1ccn(CCO)c1 | inactive | inactive | inactive | inactive | inactive
27 | CC(=O)CC(=O)N(C)C | inactive | inactive | inactive | inactive | inactive
28 | C=C(CC(=O)O)C(=O)O | inactive | inactive | inactive | inactive | inactive
29 | OCC(CO)(CO)CO | inactive | inactive | inactive | inactive | inactive
30 | O=C1O[C@H]([C@H](O)CO)C(O)=C1O | inactive | inactive | inactive | inactive | inactive
31 | CCCCCC(C)=O | inactive | inactive | inactive | inactive | inactive
32 | Nc1cccc(N)n1 | inactive | inactive | inactive | inactive | inactive
33 | CCCCCCCCO | inactive | inactive | inactive | inactive | inactive
34 | CCCOC(=O)NCCCN(C)C | inactive | inactive | inactive | inactive | inactive
35 | Cc1cc(C)cc(O)c1 | inactive | inactive | inactive | inactive | inactive
